Results as given in PubChem BioAssay (NCATS).
Several values for one entry are separate records, joined by “and”; a condition that tells them apart may be missing. Equal entries are not always repeated. Results filed as inconclusive are left out. Values without a mark were called inactive. Activity calls are given as the source filed them. Calls follow the shape of the dose curve; as a rule, active = well fitted cell-killing curve with a large enough effect; inconclusive = small, poorly fitted or top-dose-only effect; inactive = flat fitted curve, though single readings scatter.

Columns and labels:
[1] = Cellular viability qHTS for adrenocortical cancer (ACC) cell line SW-13 (AID 1963989); conditions: SW-13 ACC cells viability, CellTiter-Glo, 48 h; activity (max response): hits give low values; also: nearly all actives have a fitted effect of over 65% in size;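 as to activity (max response): cells grown in serum-free medium with ITS supplement; % is scaled to controls: 0 for no effect and ±100 for the full control effect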
Outline: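 Luminescent ATP read-out (CellTiter-Glo, 20 min at room temperature) measured metabolically competent SW-13 cells after 48 h compound treatment. Final concentrations spanned up to 46 uM; bortezomib served as positive control.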

[2] = Cellular viability qHTS for adrenocortical cancer (ACC) cell line NCI-H295R (AID 1963990); also: nearly all actives have a fitted effect of over 60% in size;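 as to activity change, negative = viability loss: 0% = DMSO only wells and -100% = full killing with cytotoxic reference compound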
Outline: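 IC50 and maximal efficacy derive from four-parameter logistic modelling of titration curves, with reads scaled between DMSO-only wells (0%) and doxorubicin hydrochloride (100% inhibition). Compounds spanned up to 46 uM over 48 h.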
Potency is read from the fitted curve at half-maximal effect.

Structure (SMILES)	activity (max response) [1]	Potency [2]	Potency [1]	activity change, negative = viability loss [2]
COc1cc(/C=C(\C#N)C(=O)Nc2nnc(C(F)(F)F)s2)ccc1OCc1ccc(C(F)(F)F)cc1C(F)(F)F	-15.8%	inactive	–	–
Cc1nc(N)nc(N)c1-c1ccc(Cl)c(Cl)c1	–	0.13 µM (active)	0.231 µM (active)	–
CCN(CC)CCOCCOC(=O)C1(c2ccccc2)CCCC1	-3.2%	inactive	–	–
O=C(Nc1ccccc1)Nc1ccc(-c2ccc(C(=O)[C@@H]3CCC[C@H]3C(=O)O)cc2)cc1	-19.9%	inactive	–	–
N=C1S/C(=C\c2ccc(-c3ccc4c(c3)C(=O)NC4=O)o2)C(=O)N1c1ccc(Br)cc1	2.9%	inactive	–	–
O=C(O)CCCCN(CCc1ccccc1OCc1ccc(CCc2ccccc2)cc1)Cc1ccc(C(=O)O)cc1	9.06%	inactive	–	–
CO[C@H]1C=CO[C@@]2(C)Oc3c(C)c(O)c4c(O)c(c(/C=N/N5CCN(C)CC5)c(O)c4c3C2=O)NC(=O)/C(C)=C\C=C[C@H](C)[C@H](O)[C@@H](C)[C@@H](O)[C@@H](C)[C@H](OC(C)=O)[C@@H]1C	-17.1%	inactive	–	–
COc1ccc(C(=O)N2CCN(C(=O)/C=C/c3ccc(Br)cc3)CC2)cc1	-12.8%	inactive	–	–
CS(=O)(=O)c1ccc([C@@H](O)[C@@H](CF)NC(=O)C(Cl)Cl)cc1	-12.7%	inactive	–	–
CC1Oc2cc(cnc2N)-c2c(nn(C)c2C#N)CN(C)C(=O)c2ccc(F)cc21 (centres undefined)	-20%	20 µM (active)	–	–
Nc1cc(C(F)(F)F)c(-c2nc(N3CCOCC3)nc(N3CCOCC3)n2)cn1	–	2 µM (active)	11.2 µM (active)	–
COCCNc1cc(NC(=O)N2CCCc3cc(CN4CCN(C)CC4=O)c(C=O)nc32)ncc1C#N	-2.64%	–	–	-1.4% [at 9.17 µM]
C/C(=C\C(=O)Nc1ccccc1C(=O)O)c1ccc2ccccc2c1	–	28.2 µM (active)	12.6 µM (active)	–
COC1=C2C[C@H](C)C[C@H](OC)[C@H](O)[C@@H](C)/C=C(/C)[C@H](OC(N)=O)[C@@H](OC)/C=C\C=C(\C)C(=O)NC(=CC1=O)C2=O	-3.63%	inactive	–	–
COc1ccnc2c1CCCCC2S(=O)c1nc2ccccc2[nH]1 (centres undefined)	4.45%	inactive	–	–
C[C@H](CS)C(=O)N1CCC[C@H]1C(=O)O	-1.14%	inactive	–	–
CC[C@H](c1ccc(O)cc1)[C@@H](CC)c1ccc(O)cc1	–	2.59 µM (active)	5.17 µM (active)	–
CCc1oc2ccccc2c1C(=O)c1cc(Br)c(O)c(Br)c1	–	7.31 µM (active)	7.31 µM (active)	–
C=C[C@@]1(C)CC(=O)[C@]2(O)[C@@]3(C)[C@@H](O)CCC(C)(C)[C@@H]3[C@H](O)[C@H](OC(C)=O)[C@@]2(C)O1	4.29%	inactive	–	–

Structure (SMILES)	activity (max response) [1]	Potency [2]	Potency [1]	activity change, negative = viability loss [2]
Cc1ncc([N+](=O)[O-])n1CC(O)CCl (centres undefined)	-4.94%	inactive	–	–
CC(CN(C)C)C(C)(O)Cc1ccc(Cl)cc1 (centres undefined)	6.59%	inactive	–	–
CC(=O)OCC(=O)[C@@]1(O)CC[C@H]2[C@@H]3CCC4=CC(=O)C=C[C@]4(C)[C@@]3(F)[C@@H](O)C[C@@]21C	2.62%	inactive	–	–
CC(=O)Oc1ccc(C(c2ccc(OC(C)=O)cc2)c2ccccn2)cc1	-17.9%	inactive	–	–
Cn1c(=O)c(Oc2ccc(F)cc2F)cc2cnc(NC3CCOCC3)nc21	-3.03%	inactive	–	–
CN1C(=O)N[C@@H](Cc2c[nH]c3c(Cl)cccc23)C1=O	-3.59%	inactive	–	–
OC(CCN1CCCCC1)(c1ccccc1)c1ccccc1	3.2%	inactive	–	–
CCC(CC)C(c1ccc(Nc2nc3ccccc3s2)cc1)n1cncn1 (centres undefined)	–	17.8 µM (active)	22.4 µM (active)	–
O=C(Nc1ccc2c(c1)CCN(Cc1ncn[nH]1)C2)c1ccccc1-c1ccc(C(F)(F)F)cc1	-15.2%	inactive	–	–
Oc1c(Cl)cc(Cl)cc1Sc1cc(Cl)cc(Cl)c1O	–	20.6 µM (active)	20.6 µM (active)	–
CCC(C(=O)OCCN1CCOC(c2ccccc2)C1C)c1ccccc1 (centres undefined)	3.6%	inactive	–	–
CO/N=C1\CN(c2nc3c(cc2F)c(=O)c(C(=O)O)cn3C2CC2)CC1CN (centres undefined)	-3.25%	inactive	–	–
CCOC(=O)c1ccc(O)c(O)c1	-9.67%	inactive	–	–
CN1C(=O)N(c2cc(Cl)cc(Cl)c2)C(=O)[C@]12CN(Cc1cc(C(=O)O)cs1)C[C@H]2c1ccc(C#N)cc1	-17%	inactive	–	–
CNC(=O)c1c(C)oc2cc(Oc3ncnc4cc(OC)c(OC)cc34)ccc12	9.66%	inactive	–	–
CCc1oc2ccccc2c1C(=O)c1cc(I)c(O)c(I)c1	–	6.51 µM (active)	5.8 µM (active)	–
CCC(=O)O[C@]1(C(=O)COC)[C@@H](C)C[C@H]2[C@@H]3CCC4=CC(=O)C=C[C@]4(C)C3(F)[C@@H](O)C[C@@]21C (some centres undefined)	1.6%	inactive	–	–
O=C(Nc1ccc(C(=O)O)c(O)c1)c1ccccc1	1.55%	inactive	–	–
NC(N)=NC(=O)Cc1c(Cl)cccc1Cl	-7.72%	inactive	–	–

Structure (SMILES)	activity (max response) [1]	Potency [2]	Potency [1]	activity change, negative = viability loss [2]
CCS(=O)(=O)c1ccc2oc(-c3ccc4ccccc4c3)nc2c1	1.49%	inactive	–	–
CCN(CCCCOC(=O)c1ccc(OC)c(OC)c1)C(C)Cc1ccc(OC)cc1 (centres undefined)	-18.6%	inactive	–	–
CCOc1ccc(-n2c([C@@H](C)N(Cc3cccnc3)C(=O)Cc3ccc(F)c(C(F)(F)F)c3)nc3ncccc3c2=O)cc1	-7.78%	inactive	–	–
O=C(O)c1ccc(O)c2ncccc12	-6.62%	inactive	–	–
CCOc1ccccc1O[C@H](c1ccccc1)[C@H]1CNCCO1	-2.45%	inactive	–	–
O=c1[nH]nc2c3c(cccc13)NC(CN1Cc3ccccc3C1)=N2	-23.2%	inactive	–	–
CC(C)C[C@H](CC(=O)O)C(=O)N[C@@H](Cc1c[nH]c2ccccc12)C(=O)N[C@@H](C)c1ccccc1	0.614%	inactive	–	–
N[C@H](Cc1c[nH]c2ccccc12)C(=O)O	5.49%	inactive	–	–
CCN(CC)CCNC(=O)c1c(C)[nH]c(/C=C2\C(=O)Nc3ccc(F)cc32)c1C	–	13 µM (active) and 15.8 µM (active)	18.4 µM (active)	–
Cc1cc(O)cc(C)c1Cl	6.52%	inactive	–	–
CCCCCCCCCCCCOCCO	0.306%	inactive	–	–
CN1C(=O)c2ccccc2C1=O	-9.75%	inactive	–	–
CO[C@@]1(NC(=O)CSCC#N)C(=O)N2C(C(=O)O)=C(CSc3nnnn3C)CS[C@@H]21	9.84%	inactive	–	–
O=C1NC(=O)/C(=C/c2ccc(-c3ccc(F)cc3O)o2)S1	–	25.1 µM (active)	28.2 µM (active)	–
Cc1cccc(-c2[nH]ncc2-c2ccc(F)c(-c3cnn(CCO)c3)c2)n1	-6.75%	inactive	–	–
NC(=O)c1cc[n+](CC2=C(C(=O)[O-])N3C(=O)[C@@H](NC(=O)Cc4cccs4)[C@H]3SC2)cc1	11.8%	inactive	–	–
CCCCCCCCCCC[C@@H](C[C@@H]1OC(=O)[C@H]1CCCCCC)OC(=O)[C@H](CC(C)C)NC=O	4.97%	inactive	–	–
O=C(CN1CCN(Cc2ccc3c(c2)OCO3)CC1)N1c2ccccc2Sc2ccccc21	-10.1%	inactive	–	–
CC(C)CCOC(=O)c1ccc(N(C)C)cc1	5.28%	inactive	–	–
